According to PubChem BioAssay (NCI):
Compounds without any hit were thinned out: in the full panel of roughly 83,000, 20% have a hit.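 A percent growth of 40 corresponds to 60% growth inhibition; 0 means no net growth; -100 means all cells died. Active threshold: below 10.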 The source made the active and inactive calls.

What was measured:
Assay in all cases: NCI-60 one-dose screen, 48 h (100 = growth as untreated, 0 = no growth, -100 = all killed)
Conditions in all cases: 10 µM unless noted
RPMI-8226 leukemia = system: RPMI-8226 leukemia
OVCAR-8 ovarian = system: OVCAR-8 ovarian
OVCAR-5 ovarian = system: OVCAR-5 ovarian
OVCAR-4 ovarian = system: OVCAR-4 ovarian
SK-OV-3 ovarian = system: SK-OV-3 ovarian
IGROV1 ovarian = system: IGROV1 ovarian
OVCAR-3 ovarian = system: OVCAR-3 ovarian
HS 578T breast = system: HS 578T breast
NCI/ADR-RES ovarian = system: NCI/ADR-RES ovarian
T-47D breast = system: T-47D breast
BT-549 breast = system: BT-549 breast
MDA-MB-435 melanoma = system: MDA-MB-435 melanoma
SW-620 colon = system: SW-620 colon
MCF7 breast = system: MCF7 breast
HCT-116 colon = system: HCT-116 colon
KM12 colon = system: KM12 colon
HCC-2998 colon = system: HCC-2998 colon

Measured: growth

NC(N)=Nc1ccc(S(=O)(=O)O)cc1
inactive: RPMI-8226 leukemia 101% | OVCAR-8 ovarian 107% | OVCAR-5 ovarian 99.7% | OVCAR-4 ovarian 95.5% | SK-OV-3 ovarian 96.7% | IGROV1 ovarian 121% | OVCAR-3 ovarian 129% | HS 578T breast 105% | NCI/ADR-RES ovarian 93.6% | T-47D breast 114% | BT-549 breast 119% | MDA-MB-435 melanoma 106% | SW-620 colon 103% | MCF7 breast 102% | HCT-116 colon 107% | KM12 colon 116%

O=C1C(Cl)=C(Cl)C(=O)c2c1nc1n2CCCC1
inactive: RPMI-8226 leukemia 99.3% | OVCAR-8 ovarian 100% | OVCAR-5 ovarian 116% | OVCAR-4 ovarian 117% | SK-OV-3 ovarian 90.8% | IGROV1 ovarian 104% | OVCAR-3 ovarian 82.5% | HS 578T breast 105% | NCI/ADR-RES ovarian 93.5% | T-47D breast 48.3% | BT-549 breast 95.5% | MDA-MB-435 melanoma 115% | SW-620 colon 81.6% | MCF7 breast 70% | HCC-2998 colon 52.5% | KM12 colon 80.5%

Oc1ccc(Nc2nccc(-c3ccc4ccccc4c3)n2)cc1
active: MDA-MB-435 melanoma 8.01%
inactive: RPMI-8226 leukemia 18.3% | OVCAR-8 ovarian 31.6% | OVCAR-5 ovarian 66.9% | OVCAR-4 ovarian 65.5% | SK-OV-3 ovarian 57.4% | IGROV1 ovarian 36.3% | OVCAR-3 ovarian 34.3% | HS 578T breast 42.8% | NCI/ADR-RES ovarian 14.7% | T-47D breast 48.7% | BT-549 breast 48.2% | SW-620 colon 31.8% | MCF7 breast 20.2% | HCT-116 colon 23.2% | KM12 colon 27.4%

CC(=O)Oc1ccc(Nc2c3ccccc3nc3ccccc23)cc1
inactive: OVCAR-5 ovarian 18% | OVCAR-4 ovarian 13.8% | HS 578T breast 25.1% | NCI/ADR-RES ovarian 23.8% | BT-549 breast 55.2% | HCT-116 colon 14% | KM12 colon 18.1%
active: RPMI-8226 leukemia -16.2% | OVCAR-8 ovarian -58.9% | SK-OV-3 ovarian 3.92% | IGROV1 ovarian -11.8% | OVCAR-3 ovarian 9.24% | T-47D breast 7.4% | MDA-MB-435 melanoma 8.19% | SW-620 colon 3.73% | MCF7 breast 3.91%

COc1ccc2nc3cc(Cl)ccc3c(NCCNCC(O)CO)c2c1 (centres undefined)
active: MCF7 breast 9.17% | HCT-116 colon 9.6%
inactive: RPMI-8226 leukemia 20.6% | OVCAR-8 ovarian 23.3% | OVCAR-5 ovarian 30.7% | OVCAR-4 ovarian 30.5% | SK-OV-3 ovarian 32.4% | IGROV1 ovarian 19.8% | OVCAR-3 ovarian 26.2% | HS 578T breast 49.6% | NCI/ADR-RES ovarian 87.7% | T-47D breast 21.7% | BT-549 breast 44.3% | SW-620 colon 15.2% | HCC-2998 colon 44.8% | KM12 colon 20.7%

NCCN1CCN(c2nccc(-c3ccc4ccccc4c3)n2)CC1
inactive: OVCAR-8 ovarian 71.3% | OVCAR-5 ovarian 73.8% | OVCAR-4 ovarian 78.7% | SK-OV-3 ovarian 88.6% | IGROV1 ovarian 51.2% | OVCAR-3 ovarian 73.8% | HS 578T breast 63.9% | NCI/ADR-RES ovarian 69.4% | T-47D breast 43.1% | BT-549 breast 82.2% | MCF7 breast 51.2% | HCC-2998 colon 14% | KM12 colon 48.1%
active: RPMI-8226 leukemia 5.16% | MDA-MB-435 melanoma -26.4% | SW-620 colon -37.9% | HCT-116 colon 3.52%

COc1cc2cc(COc3nccc(-c4ccc(Cl)cc4)n3)c(=O)[nH]c2cc1OC
inactive: OVCAR-8 ovarian 81.3% | OVCAR-5 ovarian 96.7% | OVCAR-4 ovarian 82.5% | SK-OV-3 ovarian 89.9% | IGROV1 ovarian 79.6% | OVCAR-3 ovarian 90.4% | HS 578T breast 67.3% | NCI/ADR-RES ovarian 84.2% | T-47D breast 85.5% | BT-549 breast 86.4% | SW-620 colon 36.5% | MCF7 breast 46.3% | HCT-116 colon 53.4% | HCC-2998 colon 11.7% | KM12 colon 76.2%
active: RPMI-8226 leukemia -28.4%

COc1ccc2[nH]c(=O)c(/C=C/C(=O)c3ccc(Nc4nccc(-c5ccc6ccccc6c5)n4)cc3)cc2c1
inactive: RPMI-8226 leukemia 105% | OVCAR-8 ovarian 100% | OVCAR-5 ovarian 104% | OVCAR-4 ovarian 131% | SK-OV-3 ovarian 105% | IGROV1 ovarian 98.9% | OVCAR-3 ovarian 105% | HS 578T breast 98.8% | NCI/ADR-RES ovarian 99.2% | T-47D breast 97.2% | BT-549 breast 98.9% | MDA-MB-435 melanoma 108% | SW-620 colon 97.1% | MCF7 breast 92.8% | HCT-116 colon 91.1% | HCC-2998 colon 104% | KM12 colon 93.3%

NC(=S)N/N=C/c1cc(-c2cccc(N)c2)ccn1
inactive: RPMI-8226 leukemia 12.2% | OVCAR-8 ovarian 21.6% | OVCAR-5 ovarian 46.1% | OVCAR-4 ovarian 47.3% | SK-OV-3 ovarian 27.5% | IGROV1 ovarian 16% | OVCAR-3 ovarian 40.8% | HS 578T breast 38.1% | NCI/ADR-RES ovarian 21.2% | T-47D breast 10.8% | BT-549 breast 55.4% | MDA-MB-435 melanoma 32.9% | SW-620 colon 35.6% | MCF7 breast 21.9% | HCT-116 colon 28.4% | KM12 colon 30%

C[C@@H]1CC[C@@H]2[C@@H]1[C@H](OC(=O)/C=C/c1ccccc1)[C@]1(c3ccccc3)C[C@@H](OC(=O)CO)[C@@]2(C)O1
inactive: RPMI-8226 leukemia 97.7% | OVCAR-8 ovarian 54.3% | OVCAR-5 ovarian 99.8% | OVCAR-4 ovarian 103% | SK-OV-3 ovarian 96.1% | IGROV1 ovarian 93.6% | OVCAR-3 ovarian 103% | NCI/ADR-RES ovarian 62.1% | T-47D breast 89.5% | BT-549 breast 17.1% | SW-620 colon 96.6% | MCF7 breast 84.3% | HCT-116 colon 89.5% | HCC-2998 colon 99.4% | KM12 colon 96%
active: HS 578T breast -20%

O=S(=O)(Nc1ccc(Cl)cc1Cl)c1ccc(-c2cnc(C3CC3)o2)cc1
inactive: RPMI-8226 leukemia 21.6% | OVCAR-8 ovarian 26.5% | OVCAR-5 ovarian 40.2% | OVCAR-4 ovarian 52.6% | SK-OV-3 ovarian 41.6% | IGROV1 ovarian 29.2% | T-47D breast 33.9% | BT-549 breast 47% | SW-620 colon 21% | MCF7 breast 15.3% | HCT-116 colon 24.9% | KM12 colon 33.3%
active: OVCAR-3 ovarian -17.8% | HS 578T breast 9.44% | NCI/ADR-RES ovarian 0.514% | MDA-MB-435 melanoma -5.62%

COc1ccc(CN2C(=O)/C(=C\c3cc(OC)c(OC)c(OC)c3)c3cc(OC)ccc32)cc1
inactive: OVCAR-5 ovarian 15% | OVCAR-4 ovarian 27.2% | BT-549 breast 27.1% | HCC-2998 colon 74.1%
active: RPMI-8226 leukemia -35.9% | OVCAR-8 ovarian -43.2% | SK-OV-3 ovarian 7.88% | IGROV1 ovarian -9.32% | OVCAR-3 ovarian -10.8% | HS 578T breast 9.55% | NCI/ADR-RES ovarian 6.96% | T-47D breast -0.59% | MDA-MB-435 melanoma -0.0336% | SW-620 colon -64.1% | MCF7 breast 7.67% | KM12 colon -86%

Oc1cccc(Nc2nccc(-c3ccc4ccccc4c3)n2)c1
inactive: OVCAR-8 ovarian 29.4% | OVCAR-5 ovarian 58.4% | OVCAR-4 ovarian 86.5% | SK-OV-3 ovarian 27.2% | IGROV1 ovarian 41.7% | OVCAR-3 ovarian 14.7% | HS 578T breast 13% | NCI/ADR-RES ovarian 19.9% | T-47D breast 47.6% | BT-549 breast 41.3% | SW-620 colon 31.3% | MCF7 breast 25.3% | HCT-116 colon 20.6% | HCC-2998 colon 52.2% | KM12 colon 28.2%
active: RPMI-8226 leukemia 9.15%

Cc1ccc(S(=O)(=O)n2cc(-c3csc(-c4cn(C)c5ncccc45)n3)c3ccccc32)cc1
inactive: RPMI-8226 leukemia 71.1% | OVCAR-8 ovarian 80.5% | OVCAR-5 ovarian 81.9% | OVCAR-4 ovarian 71.5% | SK-OV-3 ovarian 70.2% | IGROV1 ovarian 56.3% | OVCAR-3 ovarian 30.3% | HS 578T breast 85.8% | NCI/ADR-RES ovarian 43.3% | T-47D breast 24.4% | BT-549 breast 66.9% | SW-620 colon 40% | MCF7 breast 19.8% | HCC-2998 colon 88.4% | KM12 colon 29.3%
active: MDA-MB-435 melanoma 3.65%

COc1ccc(/C=C/C(=O)c2ccc(NC(=O)c3cc4cc5ccccc5nc4s3)cc2)cc1OC
inactive: RPMI-8226 leukemia 99.4% | OVCAR-8 ovarian 111% | OVCAR-5 ovarian 96.8% | OVCAR-4 ovarian 97.1% | SK-OV-3 ovarian 106% | IGROV1 ovarian 81.8% | OVCAR-3 ovarian 95.5% | HS 578T breast 107% | NCI/ADR-RES ovarian 105% | T-47D breast 87.7% | BT-549 breast 104% | SW-620 colon 105% | MCF7 breast 80.3% | HCT-116 colon 91.6% | KM12 colon 76.3%

COCCOc1ccc(-c2nc3ccc(-c4nc5ccc(N6CCN(C)CC6)cc5[nH]4)cc3[nH]2)cc1
inactive: RPMI-8226 leukemia 28.4% | OVCAR-5 ovarian 45.3% | OVCAR-4 ovarian 14.1% | IGROV1 ovarian 28.3% | NCI/ADR-RES ovarian 100% | MCF7 breast 17.7% | KM12 colon 46.2%
active: OVCAR-8 ovarian -39% | SK-OV-3 ovarian 7.92% | OVCAR-3 ovarian 2.47% | HS 578T breast -3.7% | T-47D breast 2.28% | BT-549 breast -30.5% | MDA-MB-435 melanoma -43.6% | SW-620 colon 4.55% | HCT-116 colon -57.6% | HCC-2998 colon -52.7%

CSc1nc(NCCCNc2ccnc3cc(Cl)ccc23)cc(-c2ccccc2)n1
inactive: OVCAR-8 ovarian 81.7% | OVCAR-5 ovarian 95% | OVCAR-4 ovarian 66.6% | SK-OV-3 ovarian 82.3% | IGROV1 ovarian 67% | OVCAR-3 ovarian 72.3% | HS 578T breast 65% | NCI/ADR-RES ovarian 67.5% | T-47D breast 66.3% | BT-549 breast 86.9% | SW-620 colon 72% | HCT-116 colon 43.1% | KM12 colon 68.3%
active: RPMI-8226 leukemia 7.4% | MCF7 breast 6.05% | HCC-2998 colon -59.6%

N=c1c2ccccc2nc2n1CCCCC2
inactive: RPMI-8226 leukemia 105% | OVCAR-8 ovarian 114% | OVCAR-5 ovarian 96.1% | OVCAR-4 ovarian 107% | SK-OV-3 ovarian 112% | IGROV1 ovarian 106% | OVCAR-3 ovarian 116% | HS 578T breast 95.4% | NCI/ADR-RES ovarian 105% | T-47D breast 111% | BT-549 breast 117% | SW-620 colon 110% | MCF7 breast 99.4% | KM12 colon 112%

C=C1CCC2C3(C)COC(c4ccc(SC)cc4)OC3CCC2(C)C1C/C=C1/C(=O)OCC1O (centres undefined)
inactive: RPMI-8226 leukemia 11.6% | OVCAR-8 ovarian 34.9% | OVCAR-5 ovarian 79.1% | OVCAR-4 ovarian 59.1% | SK-OV-3 ovarian 96.3% | IGROV1 ovarian 99.2% | OVCAR-3 ovarian 71.4% | HS 578T breast 102% | NCI/ADR-RES ovarian 49.8% | T-47D breast 23.6% | BT-549 breast 64.6% | MDA-MB-435 melanoma 61.3% | SW-620 colon 10.6% | MCF7 breast 27.7% | HCT-116 colon 11.2% | KM12 colon 44.3%
